Screen size: about 420,000 compounds; about 64,000 (15%) were called active. Not shown: some 27% with an inconclusive outcome. Only a sample is shown. Values without a mark were called inactive. Calls come from the whole dose curve; as a rule, active = well fitted inhibition curve with a large enough effect; inconclusive = small, poorly fitted or top-dose-only effect; inactive = flat fitted curve, though single readings scatter.
Assay: qHTS for Inhibitors of human tyrosyl-DNA phosphodiesterase 1 (TDP1): qHTS in cells in absence of CPT; note: nearly all actives have a fitted effect of over 55% in size
Conditions: DT40 Tdp1-/- hTDP1 cells, no CPT, ATP luminescence, 48 h; activity change, negative = growth inhibition: at 46.2 µM (top of the series)
How it was run: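 Chicken DT40 Tdp1-/- cells complemented with human TDP1, screened without camptothecin (DMSO vehicle only), 400 cells/well. Compounds pin-transferred, cells incubated at 37 °C for at least 48 hr. Growth read as ATP-dependent luminescence (CellTiter-Glo, 30 min at RT).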
% is set by controls: 0 for no effect and ±100 for the full control effect; potency is the fitted concentration of half-maximal effect.

Row | SMILES | activity change, negative = growth inhibition | Potency
1 | Oc1cccc(CCc2ccccn2)c1 | -0.0969% | –
2 | CCCCC(=O)Nc1ccccc1N1CCN(c2ccc(F)cc2)CC1 | – | 16.4 µM (active)
3 | CC1Cc2ccccc2N1S(=O)(=O)c1ccc(Cl)nc1 (configuration not stated) | -14.7% | –
4 | CCOC(=O)N1CCN(CCC(=O)Nc2cc(OC)ccc2OC)CC1 | -3.04% | –
5 | O=C(NCC1CCN(Cc2ccccc2Cl)CC1)Nc1cccc(Cl)c1 | – | 18.4 µM (active)
6 | C=C1C(=O)OC2C1CCC(C)=CCCC1(C)OC21 (configuration not stated) | – | 3.26 µM (active)
7 | Cc1cc(=O)cc(C)n1-c1ccc(Cl)c(Cl)c1 | 2.04% | –
8 | Oc1c(C(c2ccco2)N2CCC3(CC2)OCCO3)sc2ncnn12 (configuration not stated) | -4.83% | –
9 | O=Cc1c(NCCCN2CCCC2=O)c2ccccc2[nH]c1=O | – | inactive
10 | CN1CCN(C2Cc3ccc(Cl)cc3Sc3ccc(F)cc32)CC1 (configuration not stated) | – | 18.4 µM (active)
11 | C=CS(=O)c1sc(Cl)c(N2CCOCC2)c1[N+](=O)[O-] (configuration not stated) | – | 1.03 µM (active)
12 | COc1cccc(CC2(CO)CCN(Cc3cnc(-c4cccc(C)c4)nc3)CC2)c1 | – | 20.6 µM (active)
13 | CCOC(=O)N1CCN(C(=O)C2CCN(S(=O)(=O)c3cc(Cl)ccc3OCC)CC2)CC1 | -13.3% | –
14 | O=C1OCC2=C1C(c1ccc(Cl)cc1)c1cc3c(cc1O2)OCO3 (configuration not stated) | – | 16.4 µM (active)
15 | CC(OC(=O)CNS(=O)(=O)/C=C/c1ccccc1)C(=O)Nc1ccc(S(=O)(=O)N2CCCC2)cc1 (configuration not stated) | -12.5% | –
16 | O=[N+]([O-])c1ccc(NC(=S)N2CCN(c3ccccn3)CC2)cc1 | – | 11.6 µM (active)
17 | O=C(COC(=O)/C=C/c1cccs1)NC1CCCCC1 | 16.1% | –
18 | COc1ccc(NC(=O)Nc2cccc(-c3noc(C)n3)c2)cc1 | -28.2% | –
19 | CCN(CC)CCNC(=O)c1ccc(NS(=O)(=O)c2ccc3c(c2)OCCO3)cc1 | 1.9% | –
20 | COC(=O)CN1C(=O)C(O)=C(C(C)=O)C1c1ccc([N+](=O)[O-])cc1 (configuration not stated) | -5.52% | –
21 | Cc1c(Cl)cccc1NC(=O)CCC(=O)N/N=C/c1ccco1 | 15.7% | –
22 | COc1ccc(CCNC(=O)CN2C(=O)COc3ccc(S(=O)(=O)N4CCCC4)cc32)cc1OC | -1.61% | –
23 | O=S(=O)(NCCCN1CCOCC1)c1ccc(F)c(Cl)c1 | 17.3% | –
24 | Cc1cc(C)n(-c2nnc(C)n2NC(=O)c2cccc(Cl)c2)n1 | -4.6% | –
25 | O=S1(=O)CC(NCc2ccccc2)C(Nc2ccc(Cl)cc2)C1 (configuration not stated) | 1.7% | –
26 | C=CCNC(=O)c1csc(-c2ccccc2)n1 | -15.1% | –

Row | SMILES | activity change, negative = growth inhibition | Potency
27 | COc1ccc(OC)c(NC(=O)Cc2cccs2)c1 | -10.7% | –
28 | COc1ccc(-c2cc(=O)oc3cc(OCC(=O)N[C@@H](Cc4c[nH]c5ccccc45)C(=O)O)ccc23)cc1 | 0.178% | –
29 | CC(=O)Nc1ccc(NC(=O)COc2ncnc3ccccc23)cc1 | -12.7% | –
30 | COC(=O)c1[nH]c2cccc(C)c2c1NC(=O)CN1CCCc2ccccc21 | – | 20.6 µM (active)
31 | Cc1c(Cl)cccc1NC(=S)NCc1ccc2c(c1)OCO2 | -27.6% | –
32 | O=C(O)c1cccnc1Sc1ncnc2sc3c(c12)CCC3 | -0.732% | –
33 | c1ccc(CCc2ccccn2)cc1 | -2.35% | –
34 | O=C(CCC(=O)n1ncc2ccccc21)NCc1ccccc1Cl | 3.3% | –
35 | COc1ccc(N2C(=O)CNC2=S)cc1 | 0.715% | –
36 | O=C(NC1CCN(Cc2ccccc2)CC1)c1ccccc1F | -1.29% | –
37 | COc1ccc(/C=N/Nc2nc3ccccc3o2)cc1OC | 8.23% | –
38 | COc1ccc(S(=O)(=O)NNC(=O)Nc2ccc(C)cc2)c(OC)c1 | -20.2% | –
39 | CCOC(=O)CSC1=N/C(=C/c2ccc(-n3cncn3)cc2)C(=O)N1C(C)=O | – | 11.6 µM (active)
40 | COc1ccc(S(=O)(=O)N(CC(=O)N/N=C/c2ccccc2C(=O)O)c2ccccc2OC)cc1 | 8.49% | –
41 | COc1ccc(N(CC(=O)N/N=C/c2cccc3c2OCCO3)S(=O)(=O)c2ccc(NC(C)=O)cc2)cc1 | -22.6% | –
42 | CC(=O)c1c(N2CCOCC2)nc(=S)n(-c2cc(C)ccc2C)c1C | -13.9% | –
43 | COc1cc(C(=O)NC(=S)NCc2ccco2)cc(OC)c1OC | – | 20.6 µM (active)
44 | CCCC(=O)NC(Nc1ccccc1OC)C(Cl)(Cl)Cl (configuration not stated) | -15.5% | –
45 | CCc1ccc(Oc2coc3cc(OC(=O)c4cc5ccccc5oc4=O)ccc3c2=O)cc1 | -9.4% | –
46 | COc1ccc(-c2nnc3n2CCCCC3)cc1 | -10.5% | –
47 | CN(C(=O)c1ccno1)c1nnc(-c2cccnc2)s1 | -0.876% | –
48 | O=C(NC(=S)Nc1ccc(Cl)c(C(=O)O)c1)c1cncc(Br)c1 | 24.7% | –
49 | C#CCCCc1nc2ccccc2c(=O)n1N | -22.3% | –
50 | O=C(Cc1cc(=O)[nH][nH]1)N/N=C/c1ccccc1[N+](=O)[O-] | -17.3% | –
51 | COc1cc(OC)c(NC(=O)C2CCCN2C(=O)OCc2ccccc2)cc1Cl (configuration not stated) | 11.7% | –
52 | CC1=CC=CC2=N/C(=N\S(=O)(=O)c3ccc(F)cc3F)c3ccccc3CN12 | -23.1% | –

Row | SMILES | activity change, negative = growth inhibition | Potency
53 | COc1ccc(CNC(=O)C2CCN(S(=O)(=O)N3CCOCC3)CC2)cc1 | -3.42% | –
54 | Cc1ccc(O)c(NC(=O)c2cc(-c3ccc(F)cc3)no2)c1 | -20.1% | –
55 | CC(C)Nc1ncnc2c1nnn2Cc1ccccc1 | -22.2% | –
56 | CCCCN1CC(CO)Oc2cccc(F)c2S1(=O)=O (configuration not stated) | -19.8% | –
57 | CCCN1C(=O)C(Cc2nc3ccccc3c(=O)n2-c2ccccc2)c2cc(C)ccc21 (configuration not stated) | -12.9% | –
58 | Cc1ccccc1-c1n[nH]c(=S)n1C | 16.2% | –
59 | CCc1c(C)nc(N)n2c(SCC(=O)NC3CCCCC3)nnc12 | -6.99% | –
60 | N#CCCN1CCN(S(=O)(=O)c2ccc(S(=O)(=O)NC3CC3)cc2)CC1 | 3.76% | –
61 | CCn1cc(C(=O)N[C@@H](C)C(=O)NCCO)c(=O)c2cc3c(cc21)OCO3 | 34.9% | –
62 | CC(C)(C)C1CCC(C(=O)NCC(c2cccs2)N2CCOCC2)CC1 (configuration not stated) | – | 8.2 µM (active)
63 | CC(C)CC(CC(C)C)=NNC(=O)c1ccc(CSc2nncn2C)cc1 | 3% | –
64 | [2H]C(CCOS(N)(=O)=O)c1ccccc1 (configuration not stated) | -7.22% | –
65 | Cc1ccc(-c2cc(=O)c3ccc(F)cc3[nH]2)cc1 | – | 13 µM (active)
66 | C/C(=N\OC(=O)c1ccccc1)c1c(C)nc2cc(C)ccn12 | 1.66% | –
67 | Cc1cc(C(=O)OCC(=O)Nc2ccc(F)c(F)c2)c(C)o1 | -2.49% | –
68 | CN(C(=O)CN1C(=O)NC(C)(CCc2ccccc2)C1=O)c1ccccc1 (configuration not stated) | -13% | –
69 | CCOc1ccc2nc(NCCNC(=O)C(C)(C)C)c(C)cc2c1 | 3.35% | –
70 | O=C(Nc1ccccc1C(=O)N1CCOCC1)C1CCC(=O)N1C1CCCC1 (configuration not stated) | 5.03% | –
71 | CCN1CCC(=NNC(=O)c2ccc(C)c([N+](=O)[O-])c2)CC1 | -6.49% | –
72 | CCOC(=O)c1cn(CC(=O)Nc2ccc(C(C)C)cc2)nn1 | -21.1% | –
73 | Cc1ccc(S(=O)(=O)N2CCCCC2)cc1NC(=O)CCNC(=O)c1ccccc1 | -24.2% | –
74 | C=CCC(NC(=O)Cc1ccccc1)C(=O)NCCC (configuration not stated) | -4.55% | –
75 | Cc1[nH]n(-c2ccccc2)c(=O)c1/C=N/NC(=O)c1ccoc1C | – | 1.84 µM (active)
76 | Cc1nc2nc(CSc3nc4ccccc4s3)cc(=O)n2[nH]1 | -12% | –
77 | CCOc1ccccc1C(=O)Nc1ccc2c(c1)N(C)C(=O)c1ccccc1S2 | – | 3.66 µM (active)
78 | CC(=O)c1cccc(NC(=O)C2CCCN(S(=O)(=O)c3cccc4nonc34)C2)c1 (configuration not stated) | -27.5% | –

Row | SMILES | activity change, negative = growth inhibition | Potency
79 | Cn1cccc1-c1nc2ccccc2n1C | 6.86% | –
80 | C#CCOc1ccc(/C=C2/C(=O)NN(c3ccccc3)C2=O)cc1OC | -5.13% | –
81 | CC(C)c1ccc(NC(=O)C2CCCN(S(=O)(=O)c3cccnc3)C2)cc1 (configuration not stated) | – | 7.31 µM (active)
82 | CC1CCN(S(=O)(=O)c2ccc(S(=O)(=O)NCc3cccnc3)cc2)CC1 | -16.9% | –
83 | COc1ccc(-c2cc(C(=O)N(C)Cc3ccc(OC)c(OC)c3OC)c3ccccc3n2)cc1OC | – | 18.4 µM (active)
84 | Cc1ccc2cc(C)c(N3CCN(c4ccc(F)cc4)CC3)nc2c1 | -3.8% | –
85 | N#CC(=C1CCCC1)c1nc(-c2ccc(Cl)cc2)cs1 | -27.4% | –
86 | O=C1CC(c2cccc(Br)c2)C2=C(CCCC2=O)N1 (configuration not stated) | -15.9% | –
87 | COCCn1c(-c2ccc(OC)c(OC)c2)nc2ccccc21 | -26.5% | –
88 | Cc1cnc(NC(=O)CSc2c(Cl)cccc2Cl)s1 | – | 13 µM (active)
89 | Cc1nn(C)c(Oc2ccc(Cl)cc2)c1C=O | -24.7% | –
90 | COc1cc(OC)cc(C(=O)OCC(=O)Nc2sccc2C(N)=O)c1 | – | 18.4 µM (active)
91 | CCOC(=O)c1sc(N)c(C#N)c1COC(=O)C1=COCCO1 | -11.9% | –
92 | O=C(O)CSc1ccc(S(=O)(=O)N2CCCC2)cn1 | 4.27% | –
93 | CCCn1cc(SCC(N)=O)c2ccccc21 | 12.8% | –
94 | Cc1ccc2c(=O)c(C(=O)c3ccc(F)cc3)cn(CC(=O)NC3CCCCC3)c2n1 | -11.5% | –
95 | CC(=O)N(O)CCCCCNC(=O)CCC(=O)N(O)CCCCCNC(=O)CCC(=O)N(O)CCCCCNC(=O)CCC(=O)O | -5.15% | –
96 | O=C(O)C(c1ccccc1)C1(O)CCCCC1 (configuration not stated) | -7.94% | –
97 | COc1ccc(C2/C(=C(/O)c3ccccc3)C(=O)C(=O)N2c2ncccn2)cc1OC (configuration not stated) | 16.9% | –
98 | CN1CCN(C2(CNC(=O)COc3ccc(C(C)(C)C)cc3)CCCCC2)CC1 | – | 18.4 µM (active)
99 | C[C@H](NC(=O)C1CCN(S(=O)(=O)c2ccccc2)CC1)C(=O)NCc1ccccc1 | 2.13% | –
100 | Cc1oc2nc(SCC(=O)NCc3cccnc3)nc(N)c2c1C | 0.424% | –
101 | O=C(Nc1ccccc1Cl)N1CCC(CN2CCCC2)CC1 | -0.183% | –
102 | O=C(/C=C/Sc1ncn[nH]1)c1ccc(Cl)cc1 | – | 2.59 µM (active)
